Results from PubChem BioAssay (NCI).
This is part of a sample that, as a whole, favours compounds with a hit. Of some 79,000 tested, about 15% had one in any assay. The source made the active and inactive calls. No stated cut-off is given here; in the data, active means growth inhibition above about 70%; inactive means the rest.

What was measured:
[1] = NCI Yeast Anticancer Drug Screen. Data for the rad52 strain (AID 147);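 further: 0% = growth of vehicle-treated control cultures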; conditions: S. cerevisiae rad52 mutant growth inhibition, stronger effect = higher value
Method in brief: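 Measured: yeast growth inhibition. System: strain with a defined DNA damage repair alteration. Reference: vehicle-treated control cultures.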

[2] = NCI Yeast Anticancer Drug Screen. Data for the wt1 strain (AID 149);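 further: 0% = growth of vehicle-treated wt1 cultures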; conditions: S. cerevisiae wt1 strain (SPY 50644) growth inhibition, stronger effect = higher value
Method in brief: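 Measured: growth of wt1 yeast under compound versus vehicle treatment, reported as inhibition.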

[3] = NCI Yeast Anticancer Drug Screen. Data for the rad50EPP+ strain (AID 151);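 further: 0% = growth of vehicle-treated control cultures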; conditions: S. cerevisiae rad50 mutant strain, stronger effect = higher value
Method in brief: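 One strain with a rad50 alteration (rad50EPP+) was compound-treated, its growth then compared to that of vehicle controls.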

[4] = NCI Yeast Anticancer Drug Screen. Data for the mgt1 strain (AID 153); conditions: S. cerevisiae mgt1 mutant growth inhibition, stronger effect = higher value
Method in brief: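 After exposure of the mgt1 yeast mutant to compound, growth was measured and reported as inhibition compared with vehicle controls.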

[5] = NCI Yeast Anticancer Drug Screen. Data for the rad50 strain (AID 155);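 further: 0% = growth of vehicle-only cultures of the same strain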; conditions: S. cerevisiae rad50 strain growth inhibition, stronger effect = higher value
Method in brief: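 Growth of the mutant yeast was measured after compound exposure and referenced to vehicle-treated cultures.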

[6] = NCI Yeast Anticancer Drug Screen. Data for the mec2-1 strain (AID 157); conditions: S. cerevisiae mec2-1 strain, stronger effect = higher value
Method in brief: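 Test agents were screened against the mec2-1 yeast strain, with defined DNA repair or cell cycle alteration. Growth was scored as inhibition against vehicle-only controls.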

[7] = NCI Yeast Anticancer Drug Screen. Data for the sgs1 mgt1 strain (AID 161);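 further: 0% = growth of cultures given vehicle only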; conditions: S. cerevisiae sgs1 mgt1 strain, stronger effect = higher value
Method in brief: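 Inhibition of yeast growth, normalised to vehicle-treated controls, is reported for a strain bearing genetic alterations in DNA damage repair.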

[8] = NCI Yeast Anticancer Drug Screen. Data for the CLN2oe strain (AID 163);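 further: 0% = growth of vehicle-only control cultures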; conditions: S. cerevisiae CLN2oe strain, stronger effect = higher value
Method in brief: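 Here, growth inhibition in a cell-cycle-altered yeast strain after compound exposure was quantified against vehicle control growth.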

[9] = NCI Yeast Anticancer Drug Screen. Data for the cln2 rad14 strain (AID 165);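 further: 0% = growth equal to vehicle treated cultures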; conditions: S. cerevisiae cln2 rad14 strain, stronger effect = higher value
Method in brief: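 Growth of compound-exposed yeast (cln2 rad14 genotype) measured and expressed as inhibition relative to vehicle.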

[10] = NCI Yeast Anticancer Drug Screen. Data for the bub3 strain (AID 167); conditions: S. cerevisiae bub3 mutant strain, stronger effect = higher value
Method in brief: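 Whole-cell yeast assay. The mutant strain was incubated with compounds, and growth inhibition was determined by comparison with vehicle-treated cells.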

[11] = NCI Yeast Anticancer Drug Screen. Data for the wt2 strain (AID 169);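 further: 0% = growth of vehicle-treated yeast cultures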; conditions: S. cerevisiae wt2 strain growth inhibition, stronger effect = higher value
Method in brief: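 Genetically defined yeast strains from a DNA-repair/cell-cycle panel were used. Compound-exposed yeast growth was measured, and the inhibition was calculated relative to vehicle treatment.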

[12] = NCI Yeast Anticancer Drug Screen. Data for the mlh1 strain (AID 171);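 further: 0% = growth of vehicle-treated control cultures of the same strain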; conditions: S. cerevisiae mlh1 strain growth inhibition, stronger effect = higher value
Method in brief: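 Here the genetically defined yeast mutant is grown with each compound, and the extent to which its growth falls below that of vehicle-exposed cells is reported.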

[13] = NCI Yeast Anticancer Drug Screen. Data for the sgs1 strain (AID 173);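 further: 0% = growth of vehicle-only control cultures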; conditions: S. cerevisiae sgs1 mutant, stronger effect = higher value
Method in brief: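 Relative growth inhibition, referenced to vehicle, was determined in a yeast strain with a defined alteration affecting DNA damage repair or cell cycle control after compound exposure.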

[14] = NCI Yeast Anticancer Drug Screen. Data for the mlh1 rad18 strain (AID 175); conditions: S. cerevisiae mlh1 rad18 strain growth inhibition, stronger effect = higher value
Method in brief: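 In this whole-cell yeast screen, a strain with altered DNA damage repair is challenged with compound, and its growth is measured against matched vehicle-treated controls.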

[15] = NCI Yeast Anticancer Drug Screen. Data for the rad18 strain (AID 177); conditions: S. cerevisiae rad18 mutant growth inhibition, stronger effect = higher value
Method in brief: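 Screen uses a yeast strain with a defined lesion in DNA damage repair; compound effect is read as loss of growth compared to untreated vehicle cultures.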

[16] = NCI Yeast Anticancer Drug Screen. Data for the rad14 strain (AID 159);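 further: 0% = growth of vehicle-treated control cultures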; conditions: S. cerevisiae rad14 strain growth inhibition, stronger effect = higher value
Method in brief: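 Here, inhibition of yeast growth was measured after compound exposure, using a strain with a genetic defect in DNA damage repair and vehicle-treated cultures as the reference.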

[17] = at 5.0 µM (retest, dose inferred, filed as 0.5)
[18] = at 50.0 µM (retest, dose inferred, filed as 5.0)

Measured: growth inhibition

Cc1ccc(S(=O)(=O)Nc2cccc3cccnc23)cc1
active: [1]; at 33.0 µM 75% | [2]; at 33.0 µM 71% | [4]; at 33.0 µM 77% | [4]; at 100.0 µM 79% | [5]; at 33.0 µM 79% | [5]; [18] 97% | [5]; at 100.0 µM 84% | [6]; at 33.0 µM 79% | [6]; [18] 98% | [12]; at 33.0 µM 78% | [13]; at 33.0 µM 82% | [14]; [18] 100% | [14]; at 50.0 µM 71% | [15]; at 33.0 µM 74% | [15]; at 100.0 µM 71%
inactive: [1]; at 1.2 µM 10% | [1]; at 3.7 µM 14% | [1]; at 11.0 µM 25% | [1]; at 100.0 µM 52% | [2]; at 1.2 µM 15% | [2]; at 3.7 µM 14% | [2]; at 11.0 µM 18% | [2]; at 100.0 µM 39% | [3]; at 1.2 µM 16% | [3]; at 3.7 µM 17% | [3]; at 11.0 µM 16% | [3]; at 33.0 µM 62% | [3]; at 100.0 µM 66% | [4]; at 1.2 µM 14% | [4]; at 3.7 µM -5% | [4]; at 11.0 µM 25% | [5]; at 1.2 µM 15% | [5]; at 3.7 µM 25% | [5]; [17] 46% | [5]; at 11.0 µM 22% | [5]; at 50.0 µM 46% | [6]; at 1.2 µM 7% | [6]; at 3.7 µM 18% | [6]; [17] 49% | [6]; at 11.0 µM 23% | [6]; at 50.0 µM 20.2% | [6]; at 100.0 µM 60% | [7]; [17] -15% | [7]; [18] 41% | [7]; at 50.0 µM 59% | [8]; at 1.2 µM 15% | [8]; at 3.7 µM 12% | [8]; at 11.0 µM 41% | [8]; at 33.0 µM 69% | [8]; at 100.0 µM 46% | [9]; [17] 25% | [9]; [18] 54% | [9]; at 50.0 µM 48% | [10]; at 1.2 µM -11% | [10]; at 3.7 µM -14% | [10]; [17] 29% | [10]; at 11.0 µM -3% | [10]; at 33.0 µM 50% | [10]; [18] 23% | [10]; at 50.0 µM 27.7% | [10]; at 100.0 µM 15% | [11]; at 1.2 µM -13% | [11]; at 3.7 µM -5% | [11]; at 11.0 µM 8% | [11]; at 33.0 µM 53% | [11]; at 100.0 µM 59% | [12]; at 1.2 µM 14% | [12]; at 3.7 µM 3% | [12]; at 11.0 µM 9% | [12]; at 100.0 µM 62% | [13]; at 1.2 µM 1% | [13]; at 3.7 µM 4% | [13]; at 11.0 µM 44% | [13]; at 100.0 µM 63% | [14]; [17] 44% | [15]; at 1.2 µM 9% | [15]; at 3.7 µM 4% | [15]; at 11.0 µM 25%

CCOP(=O)(OCC)/C(C#N)=C\c1cccc2ccccc12
active: [1]; at 33.0 µM 92% | [1]; at 100.0 µM 97% | [2]; at 33.0 µM 87% | [2]; at 100.0 µM 98% | [4]; at 33.0 µM 84% | [4]; at 100.0 µM 98% | [5]; at 33.0 µM 92% | [5]; [18] 90% | [5]; at 50.0 µM 85.7% | [5]; at 100.0 µM 98% | [6]; at 33.0 µM 85% | [6]; [18] 93% | [6]; at 50.0 µM 88.2% | [6]; at 100.0 µM 98% | [16]; at 33.0 µM 87% | [16]; at 100.0 µM 97% | [8]; at 100.0 µM 98% | [9]; [18] 93% | [9]; at 50.0 µM 88.8% | [10]; at 33.0 µM 83% | [10]; [18] 95% | [10]; at 50.0 µM 89.2% | [10]; at 100.0 µM 97% | [11]; at 33.0 µM 82% | [11]; at 100.0 µM 98% | [12]; at 33.0 µM 89% | [12]; at 100.0 µM 98% | [13]; at 33.0 µM 93% | [13]; at 100.0 µM 99% | [14]; [18] 95% | [14]; at 50.0 µM 86.2% | [15]; at 33.0 µM 95% | [15]; at 100.0 µM 98%
inactive: [1]; at 1.2 µM -2% | [1]; at 3.7 µM -1% | [1]; at 11.0 µM 12% | [2]; at 1.2 µM 2% | [2]; at 3.7 µM 8% | [2]; at 11.0 µM 6% | [3]; at 1.2 µM 8% | [3]; at 3.7 µM 10% | [3]; at 11.0 µM 3% | [3]; at 33.0 µM 22% | [3]; at 100.0 µM 41% | [4]; at 1.2 µM -6% | [4]; at 3.7 µM -10% | [4]; at 11.0 µM -21% | [5]; at 1.2 µM -4% | [5]; at 3.7 µM 1% | [5]; [17] 14% | [5]; at 11.0 µM 22% | [6]; at 1.2 µM 4% | [6]; at 3.7 µM 16% | [6]; [17] -19% | [6]; at 11.0 µM 15% | [16]; at 1.2 µM -8% | [16]; at 3.7 µM -13% | [16]; at 11.0 µM -25% | [8]; at 1.2 µM 13% | [8]; at 3.7 µM 2% | [8]; at 11.0 µM -7% | [8]; at 33.0 µM 59% | [9]; [17] 12% | [10]; at 1.2 µM -29% | [10]; at 3.7 µM -13% | [10]; [17] -3% | [10]; at 11.0 µM -41% | [11]; at 1.2 µM -6% | [11]; at 3.7 µM -2% | [11]; at 11.0 µM 2% | [12]; at 1.2 µM 11% | [12]; at 3.7 µM 10% | [12]; at 11.0 µM 17% | [13]; at 1.2 µM 22% | [13]; at 3.7 µM 23% | [13]; at 11.0 µM 43% | [14]; [17] -13% | [15]; at 1.2 µM 15% | [15]; at 3.7 µM 21% | [15]; at 11.0 µM 47%
